Data as given in PubChem BioAssay AID504374 (National Center for Advancing Translational Sciences (NCATS), 2011).
The whole screen tested about 1,500 compounds, of which about 100 (6.7%) were called active. Not shown: some 7% with an inconclusive outcome. This is one part of a sample in which actives are shown more often than they occur. Calls follow the shape of the dose curve; as a rule, active = well fitted inhibition curve with a large enough effect; inconclusive = small, poorly fitted or top-dose-only effect, or effect the other way; inactive = flat fitted curve, though single readings scatter.

The compounds below were run against Runt-related transcription factor 1 (Homo sapiens) + Core-binding factor subunit beta (Homo sapiens) (UniProt Q01196+Q13951) (assay: qHTS Assay for Compounds Blocking the Interaction Between CBF-beta and RUNX1 for the Treatment of Acute Myeloid Leukemia: Hit Validation). Settings: AlphaScreen CBFb-His/RUNX1-biotin binding; series mostly up to 59.8 µM; activity, negative = inhibition: at the top concentration.
Sequence of Runt-related transcription factor 1 (Homo sapiens) + Core-binding factor subunit beta (Homo sapiens) (Q01196 whole entry, looked up): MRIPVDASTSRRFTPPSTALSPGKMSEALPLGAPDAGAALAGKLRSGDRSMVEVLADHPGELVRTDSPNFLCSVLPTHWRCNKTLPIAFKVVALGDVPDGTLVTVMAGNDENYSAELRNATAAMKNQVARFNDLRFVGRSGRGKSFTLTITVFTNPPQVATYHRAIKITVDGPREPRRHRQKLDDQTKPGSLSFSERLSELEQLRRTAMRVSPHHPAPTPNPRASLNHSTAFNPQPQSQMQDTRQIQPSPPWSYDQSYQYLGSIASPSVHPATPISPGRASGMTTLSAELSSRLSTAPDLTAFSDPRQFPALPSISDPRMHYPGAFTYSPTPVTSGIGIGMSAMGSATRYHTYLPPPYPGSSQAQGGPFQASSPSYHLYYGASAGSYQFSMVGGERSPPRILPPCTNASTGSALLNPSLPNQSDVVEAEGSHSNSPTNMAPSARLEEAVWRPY
Sequence of Runt-related transcription factor 1 (Homo sapiens) + Core-binding factor subunit beta (Homo sapiens) (Q13951 whole entry, looked up): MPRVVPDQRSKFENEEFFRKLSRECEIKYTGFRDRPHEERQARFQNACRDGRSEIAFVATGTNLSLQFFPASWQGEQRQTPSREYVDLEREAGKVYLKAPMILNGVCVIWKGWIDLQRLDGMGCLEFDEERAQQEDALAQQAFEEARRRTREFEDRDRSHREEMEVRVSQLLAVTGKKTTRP
Method in brief: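 AlphaScreen proximity assay: His-tagged CBF-beta and biotinylated RUNX1 (30 nM each) preincubated 20 min, then compound 15 min, then nickel and streptavidin beads 90 min, all at room temperature; signal read at […]em 440 nm.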
% is scaled to controls: 0 for no effect and ±100 for the full control effect; potency is read from the fitted curve at half-maximal effect.
Also: nearly all actives have a fitted effect of over 60% in size.

Compound	activity, negative = inhibition	Potency
CC(=O)c1cnn(-c2ccc(Cl)c(Cl)c2Cl)c1C	-3.5% (inactive)	–
CCC1(C)N=C(N)Nc2nc3cc(C)c(C)cc3n21 (centres undefined)	-2.57% (inactive)	–
O=c1oc2c(O)c(O)cc3c(=O)oc4c(O)c(O)cc1c4c23	–	0.158 µM (active)
COc1ccc(C(=O)NC(=S)Nc2ccc(CN3CCOCC3)cc2)cc1	-11.1% (inactive)	–
C=C(C)C(=O)Nc1cccnc1Oc1ccc(F)cc1F	-0.381% (inactive)	–
O=C(NC(=S)Nc1ccccc1N1CCCC1)c1ccco1	-2.74% (inactive)	–
Nc1ccc(N)c(C(=O)O)c1	–	0.794 µM (active)
Nc1nc(-c2ccccc2)c(N=Nc2ccc(Cl)cc2)s1	–	13.7 µM (active)
CCOc1ccc(Nc2nc(N)nc(CSC(=S)N3CCOCC3)n2)cc1	-12.1% (inactive)	–
CCc1ccccc1NC(=S)N(CCN(C)C)C(C)c1ccccn1 (centres undefined)	–	6.12 µM (active)
O=C(/C=C/c1ccc(O)c(O)c1)c1ccccc1O	-28.7% (inactive)	–
CCOC(=O)C1CCCN(C(=O)Nc2c(-c3ccccc3)noc2C)C1 (centres undefined)	0.758% (inactive)	–
CC(C)(C)c1ccc(NC(=O)c2ccsc2)cc1	6.68% (inactive)	–
CC(C)N(CCn1cnc2c([nH]c3ccccc32)c1=O)C(C)C	1.42% (inactive)	–
CCc1c(-c2ccccc2)[n+](=O)c2c(n1[O-])CCC2	-0.602% (inactive)	–
CCn1c(NC(=O)c2ccccc2F)c(-c2cccs2)c(=O)c2ccccc21	-8% (inactive)	–
CCCCC(=O)Nc1ccc(NC(=S)NC(=O)c2ccco2)cc1OC	-5.89% (inactive)	–
COc1cccc(/C=N/NC(=O)C(C)Cn2cnc3ccccc32)c1 (centres undefined)	-0.552% (inactive)	–
CCn1c(NC(=O)C(C)C)c(-c2cccs2)c(=O)c2ccccc21	-7.71% (inactive)	–
CC(=O)c1cc(C#N)c(SCc2ccccn2)nc1C	-7.25% (inactive)	–
O=C(OCC1OC(OC(=O)c2cc(O)c(O)c(OC(=O)c3cc(O)c(O)c(O)c3)c2)[C@@H](OC(=O)c2cc(O)c(O)c(OC(=O)c3cc(O)c(O)c(O)c3)c2)C(OC(=O)c2cc(O)c(O)c(OC(=O)c3cc(O)c(O)c(O)c3)c2)C1OC(=O)c1cc(O)c(O)c(OC(=O)c2cc(O)c(O)c(O)c2)c1)c1cc(O)c(O)c(OC(=O)c2cc(O)c(O)c(O)c2)c1 (some centres undefined)	–	0.398 µM (active)
Clc1ccccc1/C=C/c1nc(-c2ccccn2)no1	-23.2% (inactive)	–
CCOC(=O)Cc1csc(NC(=O)Cc2ccc(Br)cc2)n1	-4.76% (inactive)	–
COc1ccc2c(C)cc(C)nc2n1	6.91% (inactive)	–
CCCCNC(=O)NCCN1CCOCC1	0.241% (inactive)	–

Compound	activity, negative = inhibition	Potency
CCCCc1cc(=O)oc2c(C)c(OCc3nn[nH]n3)ccc12	-4.17% (inactive)	–
Cc1c(C(=O)/C=C/N(C)C)nnn1-c1ccc(Cl)c(Cl)c1	4.52% (inactive)	–
NNC(=O)c1ccc(COCC(F)(F)C(F)F)cc1	-1.86% (inactive)	–
NC(=O)c1cccnc1Oc1ccc(Cl)cc1	-13% (inactive)	–
CC1=NN(c2nc3ccccc3s2)C(O)(C(F)(F)F)C1 (centres undefined)	-0.882% (inactive)	–
O=C(CC1NCCNC1=O)NC1Cc2ccccc2C1 (centres undefined)	9.2% (inactive)	–
CCOC(=O)C1(C)C=C(Nc2cccc(OC)c2)C(=O)N1c1ccccc1 (centres undefined)	-13% (inactive)	–
CC1(C)CC(=O)C2=C(C1)OC(N)=C(C#N)[C@@H]2c1ccccc1[N+](=O)[O-]	-5.53% (inactive)	–
Cc1cccc(C)c1NC(=S)N(CCN(C)C)C(C)c1ccccn1 (centres undefined)	–	4.86 µM (active)
Cn1c(=O)c2cc3ccccc3nc2n(C)c1=O	0.436% (inactive)	–
CC(=O)Oc1cc(-c2coc3cc(OC(C)=O)c(OC(C)=O)c(OC(C)=O)c3c2=O)cc(OC(C)=O)c1OC(C)=O	–	1 µM (active)
Cc1cc(C)nc(N2N=C(C(F)(F)F)CC2=O)n1	2.96% (inactive)	–
COc1ccc(/C=N/NC(=O)c2cnccn2)c(OC)c1OC	-4.33% (inactive)	–
Cc1ccc(C(=O)/C=C/N(C)C)cn1	-6.06% (inactive)	–
CCNC(=S)N1N=C2c3ccccc3CCC2C1c1ccc(F)cc1 (centres undefined)	7.45% (inactive)	–
O=C(CSc1ccc(-c2ccccn2)nn1)NCc1ccccc1	–	5.62 µM (active)
CN(C)c1ccc(N2C(=O)CC(c3ccccc3)CC2=O)cc1	-1.11% (inactive)	–
CC(C)CC(=O)NC(=S)Nc1ccccc1N1CCCC1	-17.3% (inactive)	–
CCNC(=O)COC(=O)c1cc(S(=O)(=O)N2CCCCC2)ccc1C	-10.6% (inactive)	–
Cc1ccncc1C(N)=O	-0.629% (inactive)	–
CNC(=O)Nc1cc(NC(=O)NC)cc(C(F)(F)F)c1	-3.15% (inactive)	–
COc1ccc(/C=N/NC(=O)Cn2ccnc2C)cc1OC	-9.74% (inactive)	–
COc1ccc(/C(C#N)=C/c2ccccn2)cc1	9.94% (inactive)	–
Cc1cc(NC(=O)CN2CCCCC2)n(-c2ccccc2)n1	2.06% (inactive)	–
Cc1ccc(S(=O)(=O)NC(=O)Nc2ccc(OC(F)F)cc2)cc1	-0.722% (inactive)	–

Compound	activity, negative = inhibition	Potency
CC/C(=C(\c1ccccc1)c1ccc(OCCN(C)C)cc1)c1ccccc1	–	24.4 µM (active)
Oc1ccc2ccccc2c1C=Nc1ccccc1	-2.72% (inactive)	–
COc1ccc(OC)c(-c2c3cc(O)c(=O)cc-3oc3cc(O)c(O)cc23)c1	–	2.24 µM (active)
Cc1cccc(-c2n[nH]c(=S)n2/N=C/c2ccco2)c1	-6.05% (inactive)	–
O=C(NN1C(=O)CSC1=S)C(=O)NN1C(=O)CSC1=S	–	8.91 µM (active)
O=C(c1ccc(Cn2cc(Cl)c([N+](=O)[O-])n2)cc1)N1CCN(Cc2ccccc2)CC1	-5.87% (inactive)	–
CCOc1ccc(NC(=O)Nc2cc(C(C)C)c(O)cc2C)cc1	-2.87% (inactive)	–
COc1ccc(C(=O)/C=C/Nc2cc(C)ccn2)cc1	-3.04% (inactive)	–
Cc1cc(O)c(C=O)c2c1C(=O)Oc1c(COC(=O)/C=C/C(=O)O)c(O)c(C(=O)O)c(C)c1O2	–	11.2 µM (active)
Cc1cc(NC(=O)c2c(-c3c(F)cccc3Cl)noc2C)no1	-7.12% (inactive)	–
O=P(O)(O)c1cc(-c2ccccc2)oc1-c1ccccc1	0.0456% (inactive)	–
Cc1c2c(c(O)c3c(O)cccc13)C(=O)O[C@H]2C1C(N(C)C)C(O)=C(C(N)=O)C(=O)[C@H]1O (some centres undefined)	–	0.631 µM (active)
Cc1onc(-c2c(F)cccc2Cl)c1C(O)c1ccc(F)cc1 (centres undefined)	7.39% (inactive)	–
COC(=O)c1[nH]c2cc(OC)ccc2c1NC(=O)c1c(F)cccc1F	3.22% (inactive)	–
CC(C)(C)c1ccc(NC(=S)NCc2cccnc2)cc1	-3.62% (inactive)	–
CCOC(=O)/C(C#N)=C/Nc1ccsc1C(C)=O	0.205% (inactive)	–
CCOC(=O)/C(C#N)=C/c1ccc(OC(=O)c2ccccn2)cc1	–	3.86 µM (active)
Nc1nc(-c2ccccc2)c(N=Nc2ccccc2Cl)s1	–	4.34 µM (active)
CSc1ccc(C(=O)NCC(=O)O)cc1[N+](=O)[O-]	-1.02% (inactive)	–
O=C(OCC(O)COC(=O)c1cccnc1)c1cccnc1	0.481% (inactive)	–
CCOc1cc(/C=N/n2c(C)nnc2C)ccc1O	-4.6% (inactive)	–
CCOP(=O)(c1ccc(N(C)C)cc1)C(O)c1cccnc1 (centres undefined)	-3.85% (inactive)	–
C=CCOc1c(CCC)cc(CCC)cc1C(N)=O	-2.85% (inactive)	–
CC(c1ccccn1)N(CCN(C)C)C(=S)Nc1cccc(F)c1 (centres undefined)	–	3.44 µM (active)
